Assay [1] concerns the target Nuclear receptor subfamily 1 group I member 2 (Homo sapiens) (UniProt O75469). The assay can be described thus: Human pregnane X receptor (PXR) small molecule agonists, qHTS assay (AID 1346982). Further: nearly all actives have a fitted effect of over 35% in size. Further: potency means the concentration at half of the fitted maximal effect. Put shortly:
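Luminescence (ONE-Glo, 30 min RT) after 24 hr compound exposure of PXR-Luc HepG2 cells; cells rested 5 hr post-plating in 5% charcoal-stripped FBS medium.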

The target in assay [2] is Acetylcholinesterase (Homo sapiens) (UniProt P22303). Kind of assay: Acetylcholinesterase (AChE) small molecule antagonists: colormetric cell-based qHTS assay (AID 1347395; calls by dose curve; further: nearly all actives have a fitted effect of over 30% in size). An outline of the steps: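 AChE inhibition read colorimetrically via DTNB–thiocholine in SH-SY5Y cells. Compound 30 min, substrate 90 min, both 37 C.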
(Quantitative high-throughput screening tests each substance at several concentrations.)

The target is the same in assay [3]. Kind of assay: Acetylcholinesterase (AChE) small molecule antagonists: enzyme-based qHTS assay (AID 1347397; calls by dose curve; further: nearly all actives have a fitted effect of over 55% in size; further: potency means the concentration at half of the fitted maximal effect). The conditions noted are these: Potency: AChE enzyme activity inhibition. Put shortly:
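Absorbance-based detection of thiocholine with DTNB served as the read-out. Recombinant human AChE was exposed to compound for 30 min at RT before a 10 min RT incubation with acetylthiocholine.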

The target is the same in assay [4]. The assay can be described thus: Acetylcholinesterase (AChE) small molecule antagonists: fluorescence cell-based qHTS assay (AID 1347398; calls by dose curve; further: nearly all actives have a fitted effect of over 50% in size; further: potency means the concentration at half of the fitted maximal effect). The conditions noted are these: Potency: AChE activity. An outline of the steps: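 Fluorimetric cell-based assay: intact SH-SY5Y cells, 30 min compound preincubation at 37 C, acetylthiocholine substrate with thiol probe Thiolite Green, 40 min RT development, fluorescence 490/520 nm.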

The target in assay [5] is Cytochrome P450 2D6 (Homo sapiens) (UniProt P10635). The assay can be described thus: Cytochrome P450 Family 2 Subfamily D Member 6 (CYP2D6) small molecule antagonists: luciferase reporter qHTS assay (AID 1671196). Further: nearly all actives have a fitted effect of over 50% in size. Further: potency means the concentration at half of the fitted maximal effect. Put shortly:
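Inhibition of CYP2D6 was gauged by loss of luminescence, since light produced tracks the luciferin generated from a proluciferin substrate. A 10 min room-temperature preincubation preceded 1 h NADPH-supported turnover.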

The target in assay [6] is Cytochrome P450 2C19 (Homo sapiens) (UniProt P33261). The assay can be described thus: Cytochrome P450 Family 2 Subfamily C Member 19 (CYP2C19) small molecule antagonists: luciferase reporter qHTS assay (AID 1671197). Further: nearly all actives have a fitted effect of over 65% in size. Further: potency means the concentration at half of the fitted maximal effect. An outline of the steps: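 Light output is proportional to CYP2C19 activity: proluciferin substrate is converted to luciferin, then detected by a luciferin detection reagent that also stops the 1 h, 37C NADPH-driven reaction. Ketoconazole serves as positive control.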

The target in assay [7] is Cytochrome P450 2C9 (Homo sapiens) (UniProt P11712). Kind of assay: Cytochrome P450 Family 2 Subfamily C Member 9 (CYP2C9) small molecule antagonists: luciferase reporter qHTS assay (AID 1671198). Further: nearly all actives have a fitted effect of over 50% in size. Further: potency means the concentration at half of the fitted maximal effect. An outline of the steps: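 Enzyme-substrate mix preincubated with compound 10 min at room temperature; reaction started with NADPH regeneration solution, 1 h 37C. Luminescent luciferin product read after 20 min detection reagent.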

For assay [8], the target named is Cytochrome P450 1A2 (Homo sapiens) (UniProt P05177). Kind of assay: Cytochrome P450 Family 1 Subfamily A Member 2 (CYP1A2) small molecule antagonists: luciferase reporter qHTS assay (AID 1671199). Further: nearly all actives have a fitted effect of over 50% in size. Further: potency means the concentration at half of the fitted maximal effect. Put shortly:
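Signal from luciferin formed by CYP1A2 from a proluciferin substrate is read as luminescence, expressed in relative luminescence units. Compounds sit with enzyme 10 min, NADPH-driven reaction runs 1 h, all at room temperature.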

Assay [9] concerns the target Cytochrome P450 3A4 (Homo sapiens) (UniProt P08684). Kind of assay: Cytochrome P450 Family 3 Subfamily A Member 4 (CYP3A4) small molecule antagonists: luciferase reporter qHTS assay (AID 1671201). Further: nearly all actives have a fitted effect of over 50% in size. Further: potency means the concentration at half of the fitted maximal effect. Put shortly: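 Proluciferin-to-luciferin conversion by CYP3A4, NADPH-regenerated, 1 h RT; luminescence read as RLU. Ketoconazole as control.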
Assay [10] can be described thus: Caspase-3/7 induction in HepG2 cells by small molecules, qHTS cell viability counter screen (AID 1346981). Further: nearly all actives have a fitted effect of over 30% in size. Further: potency means the concentration at half of the fitted maximal effect. An outline of the steps:
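Counter screen for cytotoxicity: HepG2 exposed 16 hr to compounds, then CellTiter-Fluor viability signal (fluorescence, 1 hr reagent incubation).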

The target in assay [11] is Acetylcholinesterase (Homo sapiens) (UniProt P22303). Kind of assay: Acetylcholinesterase (AChE) small molecule antagonists: enzyme-based qHTS assay with human liver microsomes (AID 1347399; calls by dose curve; further: nearly all actives have a fitted effect of over 60% in size). The following applies: Potency: qHTS inhibition. Put shortly:
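Recombinant human AChE (50 mU/mL in the enzyme mix) and human liver microsomes (0.25 mg/mL final) were preincubated with compound and NADPH (0.25 mg/mL final) for 30 min at 37 C. Acetylthiocholine/DTNB was then added; thiocholine was read colorimetrically after 10 min at room temperature.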

The nature of assay [12]: Caspase-3/7 induction in CHO-K1 cells by small molecules, qHTS assay (AID 1346980). Further: nearly all actives have a fitted effect of over 15% in size. Put shortly:
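Luminescent Caspase-Glo 3/7 read (30min, room temperature) quantified apoptosis induction. Cells were wild-type CHO-K1, treated with compound for 17hr at 37 C and 5% CO2.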

Assay [13] deals with Nuclear receptor subfamily 1 group I member 2 (Rattus norvegicus) (UniProt Q9R1A7). The assay can be described thus: Rat pregnane X receptor (rPXR) activation by small molecules, qHTS assay (AID 1346983). Further: nearly all actives have a fitted effect of over 20% in size. The following applies: rPXR luciferase reporter cells, One-Glo luminescence, 24 h; max activation: stronger effect = higher value. An outline of the steps: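 Luminescent readout (One-Glo luciferase, 30 min room temperature) followed 24 hr compound treatment at 37 C of rPXR cells plated 2,000 per well and preincubated 5hr; qHTS format with compounds delivered in DMSO.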

Assay [14] has as its target Nuclear receptor subfamily 1 group I member 2 (Homo sapiens) (UniProt O75469). The assay can be described thus: CYP3A4 induction through human pregnane X receptor (PXR) by small molecules, qHTS assay (AID 1346984). Further: nearly all actives have a fitted effect of over 40% in size. Further: potency means the concentration at half of the fitted maximal effect. An outline of the steps:
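DPX-2 reporter cells; 24h cpd, 37C; Luciferin-IPA 3uM final x3h; One-Glo 30 min RT; lumi read.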

Assay [15] has as its target Voltage-gated inwardly rectifying potassium channel KCNH2 (Homo sapiens) (UniProt Q12809). Kind of assay: Human Ether-a-go-go-Related Gene (hERG) channel small molecule antagonists: fluorescence cell-based qHTS assay (AID 1671200). Further: nearly all actives have a fitted effect of over 50% in size. Further: potency means the concentration at half of the fitted maximal effect. An outline of the steps: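 Kinetic two-minute fluorescence traces, sampled at 1 s, were collected following thallium stimulus of U2OS cells (1000 per well) that had been cultured overnight at 37 C and loaded with FluxOR II.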
(The hERG channel carries a current that helps repolarise heart muscle cells.)

Assay [16] deals with Nuclear receptor subfamily 1 group I member 2 (Homo sapiens) (UniProt O75469). Kind of assay: Human pregnane X receptor (PXR) activation by small molecules, qHTS assay (AID 1346985). Further: nearly all actives have a fitted effect of over 40% in size. Further: potency means the concentration at half of the fitted maximal effect. An outline of the steps:
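DPX-2 cells (HepG2 co-transfected with a PXR response element and a CYP3A4-promoter luciferase construct) were seeded at 2,000 per well, rested 5 hr at 37C, then exposed to DMSO-dissolved compounds for 24 hr. Activation was read as luciferase luminescence.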

Each structure is given as a SMILES string. “And” between values parts separate entries of the source, which are not always exact repeats. Equal values may be shown once. Records with an inconclusive call do not appear. More than one record can exist for a structure, and the calls need not agree. The source made the active and inactive calls. Unless noted, the call rests on the fitted dose curve; in most records, active means well fitted curve in the direction sought with a large enough effect in the repeat runs; inconclusive means weak or mixed curves; inactive means no such curve, though single readings can be large; an effect the other way counts as inactive or inconclusive.
On the % scale 0 is the no-effect control and ±100 the full control effect.

Chain of Cytochrome P450 3A4 (Homo sapiens) (P08684 whole entry, looked up): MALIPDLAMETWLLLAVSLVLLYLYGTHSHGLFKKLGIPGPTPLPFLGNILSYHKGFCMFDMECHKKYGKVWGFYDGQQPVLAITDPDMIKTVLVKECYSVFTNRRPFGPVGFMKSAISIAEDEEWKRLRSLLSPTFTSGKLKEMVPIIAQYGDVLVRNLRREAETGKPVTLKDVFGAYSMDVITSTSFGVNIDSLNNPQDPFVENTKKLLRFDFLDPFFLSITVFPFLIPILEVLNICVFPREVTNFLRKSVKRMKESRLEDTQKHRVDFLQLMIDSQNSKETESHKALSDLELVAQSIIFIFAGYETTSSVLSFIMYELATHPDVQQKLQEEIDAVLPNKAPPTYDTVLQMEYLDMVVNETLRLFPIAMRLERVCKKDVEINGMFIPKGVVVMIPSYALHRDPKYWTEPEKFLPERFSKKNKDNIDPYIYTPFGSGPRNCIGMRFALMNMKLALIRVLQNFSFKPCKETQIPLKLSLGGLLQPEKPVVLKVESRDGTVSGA
Chain of Cytochrome P450 2C9 (Homo sapiens) (P11712 whole entry, looked up): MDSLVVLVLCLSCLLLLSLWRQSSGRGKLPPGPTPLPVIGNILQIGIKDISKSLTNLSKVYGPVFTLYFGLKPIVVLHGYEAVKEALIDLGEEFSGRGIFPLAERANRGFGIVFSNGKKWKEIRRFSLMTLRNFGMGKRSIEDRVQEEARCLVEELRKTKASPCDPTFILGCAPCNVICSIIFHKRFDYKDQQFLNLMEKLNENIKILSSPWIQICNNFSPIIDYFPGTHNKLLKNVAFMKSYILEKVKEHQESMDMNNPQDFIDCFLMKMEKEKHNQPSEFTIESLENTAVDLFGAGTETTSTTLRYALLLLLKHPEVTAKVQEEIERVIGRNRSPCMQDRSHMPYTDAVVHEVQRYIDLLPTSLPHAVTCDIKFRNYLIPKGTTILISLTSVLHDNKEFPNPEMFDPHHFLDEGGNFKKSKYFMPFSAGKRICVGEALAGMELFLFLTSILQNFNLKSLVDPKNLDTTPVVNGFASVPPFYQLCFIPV
Chain of Voltage-gated inwardly rectifying potassium channel KCNH2 (Homo sapiens) (Q12809 whole entry, looked up): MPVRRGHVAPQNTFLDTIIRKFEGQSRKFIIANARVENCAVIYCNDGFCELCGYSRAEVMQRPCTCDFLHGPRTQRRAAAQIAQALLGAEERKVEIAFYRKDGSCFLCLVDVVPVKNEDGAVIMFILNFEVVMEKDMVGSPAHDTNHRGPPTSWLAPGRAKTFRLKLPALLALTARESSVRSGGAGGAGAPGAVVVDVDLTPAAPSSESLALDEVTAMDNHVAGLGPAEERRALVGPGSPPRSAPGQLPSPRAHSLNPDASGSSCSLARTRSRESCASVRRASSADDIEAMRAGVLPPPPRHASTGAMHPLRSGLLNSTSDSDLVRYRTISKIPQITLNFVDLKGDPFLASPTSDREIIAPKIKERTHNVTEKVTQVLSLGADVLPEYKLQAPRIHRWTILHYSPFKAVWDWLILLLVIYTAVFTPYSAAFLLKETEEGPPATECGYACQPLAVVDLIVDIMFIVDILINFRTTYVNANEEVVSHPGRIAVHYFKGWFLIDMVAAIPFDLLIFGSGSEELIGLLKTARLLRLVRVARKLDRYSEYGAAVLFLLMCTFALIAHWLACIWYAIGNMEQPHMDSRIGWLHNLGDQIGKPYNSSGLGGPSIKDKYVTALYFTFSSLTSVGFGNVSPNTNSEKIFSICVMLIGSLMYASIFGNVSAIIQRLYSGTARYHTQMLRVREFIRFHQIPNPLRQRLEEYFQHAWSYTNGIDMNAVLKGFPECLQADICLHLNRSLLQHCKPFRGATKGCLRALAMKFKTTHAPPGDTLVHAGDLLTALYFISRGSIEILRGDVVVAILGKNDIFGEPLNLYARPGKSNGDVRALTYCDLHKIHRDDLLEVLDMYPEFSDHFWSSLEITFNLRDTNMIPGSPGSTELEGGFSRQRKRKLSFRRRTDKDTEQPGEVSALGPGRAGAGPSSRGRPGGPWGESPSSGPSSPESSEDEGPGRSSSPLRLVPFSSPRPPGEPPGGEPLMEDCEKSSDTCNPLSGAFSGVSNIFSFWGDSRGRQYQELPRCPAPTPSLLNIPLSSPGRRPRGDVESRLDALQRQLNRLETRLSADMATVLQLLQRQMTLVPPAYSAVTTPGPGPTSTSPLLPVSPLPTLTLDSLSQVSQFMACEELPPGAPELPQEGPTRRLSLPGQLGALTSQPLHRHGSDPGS
Chain of Nuclear receptor subfamily 1 group I member 2 (Homo sapiens) (O75469 whole entry, looked up): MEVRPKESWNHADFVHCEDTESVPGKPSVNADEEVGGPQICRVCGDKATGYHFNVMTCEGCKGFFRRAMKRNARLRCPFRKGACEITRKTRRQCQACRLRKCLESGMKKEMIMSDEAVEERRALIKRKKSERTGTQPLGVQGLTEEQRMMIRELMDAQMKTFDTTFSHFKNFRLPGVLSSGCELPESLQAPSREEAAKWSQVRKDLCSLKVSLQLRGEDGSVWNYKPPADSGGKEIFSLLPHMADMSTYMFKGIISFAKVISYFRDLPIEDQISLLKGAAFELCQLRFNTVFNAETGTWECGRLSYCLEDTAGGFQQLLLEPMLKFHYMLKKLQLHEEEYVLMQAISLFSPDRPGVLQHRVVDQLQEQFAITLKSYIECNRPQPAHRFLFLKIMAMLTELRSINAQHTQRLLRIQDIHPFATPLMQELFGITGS
Chain of Cytochrome P450 2C19 (Homo sapiens) (P33261 whole entry, looked up): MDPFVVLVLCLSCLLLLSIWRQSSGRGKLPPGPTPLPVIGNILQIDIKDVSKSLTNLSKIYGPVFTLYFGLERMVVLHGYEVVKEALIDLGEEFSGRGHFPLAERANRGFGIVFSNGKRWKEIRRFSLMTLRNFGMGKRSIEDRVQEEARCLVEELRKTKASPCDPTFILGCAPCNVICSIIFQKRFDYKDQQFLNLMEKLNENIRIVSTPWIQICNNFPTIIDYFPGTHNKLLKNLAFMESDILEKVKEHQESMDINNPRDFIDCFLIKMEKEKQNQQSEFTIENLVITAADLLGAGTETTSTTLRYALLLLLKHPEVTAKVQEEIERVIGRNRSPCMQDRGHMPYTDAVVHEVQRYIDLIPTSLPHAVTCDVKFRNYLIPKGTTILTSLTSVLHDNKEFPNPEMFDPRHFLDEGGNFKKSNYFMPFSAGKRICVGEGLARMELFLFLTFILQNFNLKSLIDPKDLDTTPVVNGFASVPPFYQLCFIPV
Chain of Cytochrome P450 1A2 (Homo sapiens) (P05177 whole entry, looked up): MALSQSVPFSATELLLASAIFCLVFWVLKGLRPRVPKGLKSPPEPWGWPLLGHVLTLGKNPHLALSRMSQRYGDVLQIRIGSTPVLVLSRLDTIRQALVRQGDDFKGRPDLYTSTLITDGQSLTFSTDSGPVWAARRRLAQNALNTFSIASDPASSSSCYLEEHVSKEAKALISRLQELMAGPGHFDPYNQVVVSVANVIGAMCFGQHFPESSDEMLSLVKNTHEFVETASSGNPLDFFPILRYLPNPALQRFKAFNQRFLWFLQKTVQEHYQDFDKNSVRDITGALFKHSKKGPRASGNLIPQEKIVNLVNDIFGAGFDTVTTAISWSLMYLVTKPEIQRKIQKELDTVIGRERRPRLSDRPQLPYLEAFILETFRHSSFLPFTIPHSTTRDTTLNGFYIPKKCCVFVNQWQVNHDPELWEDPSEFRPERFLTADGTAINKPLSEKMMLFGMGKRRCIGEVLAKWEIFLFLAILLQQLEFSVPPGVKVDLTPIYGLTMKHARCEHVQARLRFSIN
Chain of Acetylcholinesterase (Homo sapiens) (P22303 whole entry, looked up): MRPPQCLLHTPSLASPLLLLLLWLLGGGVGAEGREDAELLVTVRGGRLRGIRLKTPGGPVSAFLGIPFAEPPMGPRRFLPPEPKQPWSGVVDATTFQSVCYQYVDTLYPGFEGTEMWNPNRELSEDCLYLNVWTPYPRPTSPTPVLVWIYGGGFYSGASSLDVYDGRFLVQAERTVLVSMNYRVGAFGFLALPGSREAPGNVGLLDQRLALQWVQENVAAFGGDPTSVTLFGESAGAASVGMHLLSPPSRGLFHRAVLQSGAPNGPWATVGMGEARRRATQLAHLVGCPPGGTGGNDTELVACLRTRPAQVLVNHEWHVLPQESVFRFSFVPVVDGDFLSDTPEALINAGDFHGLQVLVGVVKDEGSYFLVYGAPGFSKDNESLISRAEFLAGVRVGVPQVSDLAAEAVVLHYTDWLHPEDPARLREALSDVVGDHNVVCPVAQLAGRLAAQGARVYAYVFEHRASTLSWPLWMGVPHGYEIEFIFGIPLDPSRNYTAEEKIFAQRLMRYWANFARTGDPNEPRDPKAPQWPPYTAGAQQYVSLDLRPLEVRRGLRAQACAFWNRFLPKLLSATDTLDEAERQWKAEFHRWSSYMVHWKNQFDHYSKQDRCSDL
Chain of Cytochrome P450 2D6 (Homo sapiens) (P10635 whole entry, looked up): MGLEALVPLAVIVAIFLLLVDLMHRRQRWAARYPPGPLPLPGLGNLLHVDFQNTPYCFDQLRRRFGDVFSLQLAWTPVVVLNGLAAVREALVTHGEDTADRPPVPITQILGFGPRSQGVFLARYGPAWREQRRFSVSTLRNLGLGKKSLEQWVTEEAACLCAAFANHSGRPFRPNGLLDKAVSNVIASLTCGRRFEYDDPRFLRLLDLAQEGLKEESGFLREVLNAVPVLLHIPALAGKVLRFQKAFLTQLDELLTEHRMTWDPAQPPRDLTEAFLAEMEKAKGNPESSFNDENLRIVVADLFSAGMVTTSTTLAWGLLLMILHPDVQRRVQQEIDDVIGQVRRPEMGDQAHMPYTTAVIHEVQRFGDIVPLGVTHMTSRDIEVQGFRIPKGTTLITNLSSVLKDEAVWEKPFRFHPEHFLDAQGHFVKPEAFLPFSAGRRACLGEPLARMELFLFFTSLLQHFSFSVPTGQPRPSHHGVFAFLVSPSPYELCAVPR

Consider `Clc1ccc(C(c2ccccc2Cl)C(Cl)(Cl)Cl)cc1` (stereo not drawn), for which the Potency in [1] is 34.6 µM (active) and inactive; in assay [6] it was 637 nM (active) and 234 nM (active); in [7], 22.6 µM (active) and 10.4 µM (active). For the same compound, the Potency entry in assay [2], in [3], in [4], in assay [5], in assay [8] and in assay [9] was “inactive” each time.

With `OC(c1ccc(Cl)cc1)(c1ccc(Cl)cc1)C(Cl)(Cl)Cl`, the Potency entry in assay [10], in assay [2], in assay [3], in assay [4], in assay [11] and in [9] was “inactive” each time. Besides, the Potency in assay [1] is 24.3 µM (active); in [5], 31.7 µM (active); in assay [6], 0.0564 µM (active); in assay [7], 5.03 µM (active); in [8] it was 14.2 µM (active).

With `O=C(O)COc1nc(Cl)c(Cl)cc1Cl`, the Potency entry in assay [12], in [1], in assay [2], in [3] and in [11] was “inactive” in each case. Moreover, the Potency in [5] was 6.48 µM (active); in assay [7], 51.5 µM (active).

On to `CC(C)CCCCCCCOP(=O)(Oc1ccccc1)Oc1ccccc1`, for which the Potency result in assay [12], in assay [2], in assay [3] and in [11] was “inactive” each time. For the same compound, the values for the Potency in assay [1], in assay [6] and in [7] were 6.89 µM (active), 6.36 µM (active) and 6.36 µM (active), respectively.

Regarding `CC1CCC(C(C)C)C(OC(=O)c2ccccc2N)C1` (stereo not drawn), the Potency in assay [1] is 19.1 µM (active); in [6], 1.11 µM (active); in assay [7], 2.48 µM (active); in assay [8], 12.4 µM (active); in assay [15], 43 µM (active). The max activation in assay [13] is 13.1% (inactive). The Potency result in assay [14], in assay [2], in [3], in assay [4], in assay [11] and in assay [9] was “inactive” throughout.

As for `C[As+](C)(C)CC(=O)[O-]`, the Potency result in assay [12], in assay [1], in [2], in assay [3], in [4] and in [11] was “inactive” each time. Also, the Potency entry in assay [5], in [6], in [7], in assay [8] and in assay [9] was “inactive” throughout.

Regarding `CC(C)(O)c1cnn2c(-c3ccc(F)c(-c4c(F)cccc4C#N)c3)cnc2n1`, the Potency entry in assay [12], in assay [3] and in [11] was “inactive” each time. For the same compound, the Potency is 2.43 µM (active) in assay [1]; 28.3 µM (active) in [4]; 8.94 µM (active) in assay [6]; 1.26 µM (active) in assay [7]; 35.6 µM (active) in assay [9].

Turning to `CC(C)OC(=O)C(O)(c1ccc(Cl)cc1)c1ccc(Cl)cc1`, the Potency in [1] was 21.7 µM (active); in [5], 31.7 µM (active); in [6], 2 µM (active); in assay [7] it was 8.94 µM (active); in [15], 21.9 µM (active). Also, the Potency entry in assay [2], in [3], in assay [4], in assay [11] and in [9] was “inactive” throughout.

Consider `O=[N+]([O-])c1c2ccccc2cc2ccccc12`, for which the Potency result in assay [12], in assay [2], in assay [3], in assay [4], in assay [11] and in assay [15] was “inactive” in each case. Further, the Potency was 21.7 µM (active) in assay [1]; 2.22 µM (active) in assay [5]; 11.1 µM (active) in [6]; 11.1 µM (active) in assay [7]; 0.3 µM (active) in [8].

With `CCCCCCCCCC[N+](C)(C)CCCCCCCCCC`, the Potency in assay [10] was 68.6 µM (active); in assay [3], 31.7 µM (active); in assay [4] it was 56.4 µM (active); in assay [5], 1 µM (active); in assay [6], 35.6 µM (active); in assay [7] it was 39.9 µM (active). Also, the Potency was 39.9 µM (active) in [8] and 56.4 µM (active) in [9]. In addition, the Potency entry in assay [1], in assay [14], in [16] and in [11] was “inactive” each time. Besides, the max activation in assay [13] is -13.5% (inactive).

In the case of `C=COCCCl`, the Potency entry in assay [12], in [1], in assay [2], in [3], in assay [4] and in assay [11] was “inactive” in each case. The Potency result in [5], in assay [6], in [7] and in [9] was “inactive” each time.

Regarding `CC(C)Oc1cccc(NC(=O)c2ccccc2C(F)(F)F)c1`, the Potency result in [12], in assay [2], in assay [3] and in assay [11] was “inactive” each time. The Potency in [1] was 19.3 µM (active); in [6], 3.99 µM (active); in [7] it was 13 µM (active); in assay [8], 10.6 µM (active); in [15], 50.4 µM (active).

`O=[N+]([O-])c1cc([N+](=O)[O-])c2ccccc2c1`: the Potency result in assay [12], in assay [3], in assay [11], in assay [7], in assay [15] and in [9] was “inactive” each time.

Take `CCOC(=O)C1(c2ccccc2)CCN(CCC(C#N)(c2ccccc2)c2ccccc2)CC1`: the Potency entry in [12], in [2], in [3], in assay [4], in assay [11] and in assay [8] was “inactive” each time. The Potency entry in [9] is “inactive”. The Potency in assay [1] is 3.35 µM (active); in [14], 1.41 µM (active); in [16], 1.12 µM (active); in assay [5], 4.9 µM (active); in assay [6] it was 9.77 µM (active); in assay [7] it was 3.09 µM (active).

`CC(=O)/C=C/c1ccc2c(c1)OCO2`: the Potency result in assay [12], in [3], in assay [11] and in assay [15] was “inactive” throughout. For the same compound, the Potency in assay [1] was 61.4 µM (active); in assay [5], 25.3 µM (active); in assay [6], 14.2 µM (active); in assay [7] it was 8.01 µM (active); in assay [8], 0.226 µM (active); in [9], 2.53 µM (active).

With `ClC1=C(Cl)[C@]2(Cl)[C@@H]3[C@@H]4C[C@@H]([C@H]5O[C@@H]45)[C@@H]3[C@@]1(Cl)C2(Cl)Cl`, the Potency in [1] was 13.7 µM (active); in [5] it was 25.2 µM (active); in assay [6] it was 3.17 µM (active). In addition, the Potency result in [2], in [3] and in assay [11] was “inactive” in each case.

(Values after PubChem BioAssay (Tox21).)
